Measurements reported in the supplement of paper PMC11634586.

Each compound was assayed on NCI-H1688 (assay: inhibition of cell viability relative to untreated control (fraction); higher = stronger growth inhibition, active = 0.5 or more). Details: 30 µM; 24 h.
Summary of the method: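 Inhibition of cell viability appears as a fraction, based on viability relative to untreated cells. The assay used NCI-H1688 small cell lung cancer cells seeded in 96-well plates at 3 × 10^3 cells/well, treated one day later with a natural compound library (TargetMol) at 30 µM for 24 h at 37°C and 5% CO2. Absorbance at 450 nm with Cell Counting Kit-8 was recorded in triplicate.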

| SMILES | inhibition of cell viability |
| --- | --- |
| COC(=O)[C@H]1[C@H]2C[C@@H]3c4[nH]c5cc(OC)ccc5c4CCN3C[C@H]2C[C@@H](OC(=O)c2cc(OC)c(OC)c(OC)c2)[C@@H]1OC [Reserpine] | 0.981 (active) |
| COc1c2ccoc2cc2oc(=O)ccc12 [Bergapten] | 0.298 (inactive) |
| Cc1cc2nc3c(=O)[nH]c(=O)nc-3n(C[C@H](O)[C@H](O)[C@H](O)COP(=O)(O)O)c2cc1C [Flavin mononucleotide] | 0.0137 (inactive) |
| C[C@H](CCC(=O)O)[C@H]1CC[C@H]2[C@@H]3C[C@H](O)[C@@H]4C[C@H](O)CC[C@]4(C)[C@H]3CC[C@]12C [Hyodeoxycholic acid (HDCA)] | -0.163 (inactive) |
| CC(C)=CCC[C@](C)(O)[C@H]1CC[C@]2(C)[C@@H]1[C@H](O)C[C@@H]1[C@@]3(C)CC[C@H](O)C(C)(C)[C@@H]3[C@@H](O)C[C@]12C [Protopanaxatriol] | -0.051 (inactive) |
| Oc1ccc(/C=C/c2cc(O)cc(O)c2)cc1 [Resveratrol] | 0.49 (inactive) |
| CC(C)=CCC[C@](C)(O)[C@H]1CC[C@]2(C)[C@@H]1[C@H](O)C[C@@H]1[C@@]3(C)CC[C@H](O)C(C)(C)[C@@H]3CC[C@]12C [(20S)-Protopanaxadiol] | -0.0275 (inactive) |
| O=Cc1ccc(O)c(O)c1 [Protocatechualdehyde] | 0.314 (inactive) |
| Cn1c(=O)c2c(ncn2CC(=O)O)n(C)c1=O [Theophylline-7-acetic acid] | -0.159 (inactive) |
